Reference: PubChem BioAssay AID1768 (National Center for Advancing Translational Sciences (NCATS), 2009)
In all, about 270,000 compounds went through this assay and about 620 (0.23%) were called active. Inconclusive results (about 12%) are left out. The sample holds actives, similar compounds and a random draw of the others, so the mix is not that of the screen. A number with no mark means an inactive call. Calls come from the whole dose curve; as a rule, active = well fitted inhibition curve with a large enough effect in the polarisation, with a control signal flat (not every such curve was filed as active); inconclusive = small, poorly fitted or top-dose-only effect, or effect the other way, or a change in a side signal; inactive = no such curve, though single readings can be large or run the other way; the % refers to the polarisation.
Potency is the fitted concentration of half-maximal effect.
Throughout, for FP activity change, negative = inhibition: % of control where 0% means no effect.

These compounds were tested against Menin (Homo sapiens) (UniProt O00255) (assay: qHTS Assay for Inhibitors Targeting the Menin-MLL Interaction in MLL Related Leukemias: Competition With Texas Red Labeled MLL-derived Mutant Peptide). Conditions: fluorescence polarization; series mostly up to 61.6 µM; FP activity change, negative = inhibition: at the top concentration.
Chain of Menin (Homo sapiens) (O00255 whole entry, looked up, the tested form may be a part): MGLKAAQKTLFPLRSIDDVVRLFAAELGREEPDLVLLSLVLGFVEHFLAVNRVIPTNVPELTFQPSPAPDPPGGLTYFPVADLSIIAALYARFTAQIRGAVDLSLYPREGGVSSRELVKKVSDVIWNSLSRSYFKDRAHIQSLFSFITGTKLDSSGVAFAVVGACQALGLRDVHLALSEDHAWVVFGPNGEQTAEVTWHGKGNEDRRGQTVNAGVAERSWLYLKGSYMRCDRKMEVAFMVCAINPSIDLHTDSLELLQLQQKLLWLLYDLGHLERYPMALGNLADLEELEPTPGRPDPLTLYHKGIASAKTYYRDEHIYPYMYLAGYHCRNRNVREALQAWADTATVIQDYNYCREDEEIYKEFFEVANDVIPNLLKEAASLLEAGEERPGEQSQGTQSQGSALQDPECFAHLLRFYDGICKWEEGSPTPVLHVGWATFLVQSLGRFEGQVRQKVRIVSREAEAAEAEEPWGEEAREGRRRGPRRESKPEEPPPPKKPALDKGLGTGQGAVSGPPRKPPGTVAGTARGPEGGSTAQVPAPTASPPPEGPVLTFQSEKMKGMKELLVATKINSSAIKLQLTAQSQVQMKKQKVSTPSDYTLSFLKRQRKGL
Source text: qHTS Assay for Inhibitors Targeting the Menin-MLL Interaction in MLL Related Leukemias NIH Chemical Genomics Center [NCGC] NIH Molecular Libraries Probe Centers Network [MLPCN] MLPCN Grant: MH084875-01A1 Assay Submitter (PI): Jolanta Grembecka, Tomasz Cierpicki, University of Virginia Translocations of the MLL (Mixed Lineage Leukemia) gene are frequently found in human leukemias affecting both children and adults. Fusion of MLL to one of more than 60 genes results in generation of oncogenic proteins upregulating Hox genes, which are vital to blood cell development. Patients harboring fusion of the MLL gene suffer from aggressive leukemias and respond poorly to available therapies. All of the oncogenic fusion proteins have a preserved N-terminal fragment of MLL that has been identified to interact with menin. It has been recently discovered that association with menin is critical to the leukemogenic activity of the MLL fusion oncoproteins. Selective targeting of the menin-MLL interaction could provide an attractive therapeutic approach to develop novel drugs for MLL-related leukemias. Small molecules blocking the menin-MLL interaction should reverse the oncogenic potential of MLL fusion proteins. We have developed and optimized a fluorescence polarization-based assay for the identification of Menin-MLL inhibitors. The assay was run employing two different MLL-derived peptides. The present assay uses a 12 amino acid peptide labeled with fluorescein at its N-terminus. This peptide consists of the menin high affinity binding motif from MLL and is potently bound by menin. Another peptide with a mutated sequence, labeled with Texas Red, was used in parallel as a less stringent screen for inhibitors.
The Menin protein, the MLL-wild type (w.t.) derived peptide (N-terminal 12 amino acids), the MLL-derived peptide labeled with Texas Red and the MLL-w.t. peptide labeled with Fluorescein were kindly supplied by laboratory of Dr. Jolanta Grembecka, University of Virginia. All protein and peptide solutions were stored in single use aliquots at -80C. The Eu3+ Cyrptate-conjugated mouse monoclonal antibody anti-6 Histidine (Eu3+-AB) and the Streptavidin-XL665 conjugate (XL665) were purchased from Cisbio International (Bedford, MA). All antibody and XL665 conjugate solution stocks were stored in single use aliquots at -20C. The Buffer components for all assays were purchased from Sigma-Aldrich (St. Louis, MO) and Invitrogen (Carlsbad, CA). FP Assay Reagents: 1. FP reaction buffer: 50 mM Tris-HCl pH 7.5, 50 mM NaCl, 1mM DTT. Before use, 0.05% BSA is added. 2. Menin protein, MLL-w.t. labeled with fluorescein, MLL-mutant peptide labeled with texas red. Stored in singe use aliquots at -80C. 3. MLL-w.t. unlabeled peptide as positive control: 10 uM final in FP buffer. FP Assay Procedure: 1. Prepare Menin at 200 nM, MLL-w.t.-fluorescein at 25 nM, and MLL-mutant-texas red at 50 nM mixture in FP buffer. 2. Prepare Menin at 200 nM, MLL-w.t.-fluorescein at 25 nM, MLL-mutant-texas red at 50 nM, and 10 uM MLL-w.t. unlabeled mixture in FP buffer. 3. Prepare MLL-w.t.-fluorescein at 25 nM and MLL-mutant-texas red at 50 nM mixture in FP buffer. 3. Dispense 4 ul per well of reagent in step 1 in columns 2, 4 - 48 in a black 1536 well plate, dispense 4 ul per well of reagents from steps 2 and 3 in columns 1 and 3 respectively. Incubate plate at ambient for 15 minutes. 4. Transfer 23 nl per well of compound to plate and incubate at ambient for 1 hr. 5. Read fluorescence polarization for each label using the PerkinElmer Envision. Envision protocol for fluorescein: FITC FP Dual Enh Mirror, Excitation filter 480, Emission filter (1) P-pol 535, Emission filter (2) S-pol 535 Envision protocol for texas red: FP Dual Enh Mirror, Excitation filter 555, Emission filter (1) P-pol 632, Emission filter (2) S-pol 632
For `CC1CCN(CC(O)COc2ccc(C(=O)c3ccccc3)cc2)CC1` (stereo not given), the “FP activity change, negative = inhibition” value was -25.4%. `O=C(NCC1CC1)C1(C(F)(F)F)C/C(=C\CCO)CCCO1` (stereo not given) was tested, and the “FP activity change, negative = inhibition” value was -11.6%. In the case of `CCCOc1ccc(N/C=C/C(=O)C(C)(C)C)cc1`, the “FP activity change, negative = inhibition” value is reported as 1.33%. For `COc1ccccc1NC(=O)c1cc(N2C(=O)C3C4CCC(C4)C3C2=O)ccc1Cl` (stereo not given), the “FP activity change, negative = inhibition” value was 19.8%. With `CCN(CC)CCCNC(=O)COc1ccc2oc3c(c2c1)CCCC3` the “FP activity change, negative = inhibition” value was -9.91%. `Cc1cccc(S(=O)(=O)N2CN(CC3CCCO3)c3nc4ccccc4nc32)c1` (stereo not given) was tested, and the “FP activity change, negative = inhibition” value was 20.6%. In the case of `CCC(C)(C)NC(=O)C(c1ccc(OC)cc1)N(C(=O)CCC(=O)Nc1cc(C)on1)c1ccc(OC)cc1OC` (stereo not given), the “FP activity change, negative = inhibition” value is reported as -17.8%. In the case of `CCC(CC)c1nnc(NC(=O)C2CCN(C(=O)c3ccco3)CC2)s1`, the “FP activity change, negative = inhibition” value is reported as -19.3%. For `COc1ccc(N2CCN(S(=O)(=O)CCNC(=O)C34CC5CC(CC(C5)C3)C4)CC2)cc1`, the “FP activity change, negative = inhibition” value was -25%. `CC(C)(O)C#Cc1ccc(CN2CCC(CO)(CCc3ccccc3)CC2)cc1` was tested, and the “FP activity change, negative = inhibition” value was 8.13%. With `Cn1nccc1C(=O)N1CCCC(C(=O)c2ccc(Oc3ccccc3)cc2)C1` (stereo not given) the “FP activity change, negative = inhibition” value was -18.8%. `O=C(/C=C/Nc1ccccc1OC(F)(F)F)C(F)(F)F` was tested, and the “FP activity change, negative = inhibition” value was 5.87%. For `COc1cc(/C=C2\CCCc3c2nc2ccccc2c3C(=O)O)cc(Cl)c1O`, the “FP activity change, negative = inhibition” value was 16.7%. With `COc1ccc(CNC(=O)/C(C#N)=C/c2cccc(OC)c2OC)cc1` the “FP activity change, negative = inhibition” value was -18.7%. `CCC1Sc2ccc(S(=O)(=O)CCC(=O)NCc3cccs3)cc2NC1=O` (stereo not given) was tested, and the “FP activity change, negative = inhibition” value was 3.79%. `O=C(O)C1CC=CC2CCN(C3CCCCC3)C(=O)C21` (stereo not given) was tested, and the “FP activity change, negative = inhibition” value was 2.51%. With `CCOCCCNc1nc(-c2ccccc2)nc2ccccc12` the “FP activity change, negative = inhibition” value was 19.4%. For `Cc1ccc(OCC(=O)Nc2ccc(N3CCN(C(=O)c4ccco4)CC3)cc2)c(C)c1`, the “FP activity change, negative = inhibition” value was -25.9%. `CCCCC(C(=O)NC(C)(C)C)N(Cc1ccccc1)C(=O)c1snc(C(N)=O)c1N` (stereo not given) was tested, and the “FP activity change, negative = inhibition” value was -3.07%. For `CCCNC(=O)c1ccc(N2CCC3(CC2)CC(c2ccc(Cl)cc2)=NO3)c([N+](=O)[O-])c1`, the “FP activity change, negative = inhibition” value was -0.331%. With `COc1cccc(N2C(=O)CN(Cc3ccccc3)C2=S)c1` the “FP activity change, negative = inhibition” value was 32.3%. For `COc1ccc(-c2nc3ccccc3c(=O)n2CCc2ccc(O)cc2)cc1`, the “FP activity change, negative = inhibition” value was 4.36%. In the case of `c1cnc(Nc2nc(-c3ccc4ccccc4c3)cs2)nc1`, the Potency is reported as 17.8 µM (active). For `C=C1CCN(C(CC(C)C)C(=O)NCc2cc(OC)c(OC)c(OC)c2)S(=O)(=O)c2ccccc21` (stereo not given), the “FP activity change, negative = inhibition” value was -12.1%. `CCOC(=O)c1c(-c2ccc(-c3ccccc3)cc2)csc1NC(=O)CCC(=O)O` was tested, and the “FP activity change, negative = inhibition” value was 20.7%. For `CCOc1cc(/C=C/c2nc3ccccc3c(=O)[nH]2)cc(Br)c1OC`, the “FP activity change, negative = inhibition” value was 25.1%. `COc1ccc(C(C(=O)NC(C)(C)C)N(Cc2ccc(F)cc2)C(=O)CCC(=O)Nc2cc(C)on2)cc1` (stereo not given) was tested, and the “FP activity change, negative = inhibition” value was -29.2%. `CCN(CC)/[N+]([O-])=N/Oc1cc(O/[N+]([O-])=N/N2CCCC2CO)c([N+](=O)[O-])cc1[N+](=O)[O-]` (stereo not given) was tested, and the “FP activity change, negative = inhibition” value was 0.381%. In the case of `Cc1ccc(O)c(/C=N/NC(=O)COc2ccc3c(C)cc(=O)oc3c2)c1`, the “FP activity change, negative = inhibition” value is reported as 7.45%. With `Cc1noc(C)c1-c1ccc2ncnc(NCc3ccc4[nH]ccc4c3)c2c1` the “FP activity change, negative = inhibition” value was 28.6%. In the case of `COc1cc(/C=C2\SC(=O)NC2=O)ccc1OCc1ccc(Cl)nc1`, the “FP activity change, negative = inhibition” value is reported as 3.5%. For `Cc1ccc(/C=C2/SC(=S)N(CCC(=O)NCCCN3CCOCC3)C2=O)cc1`, the “FP activity change, negative = inhibition” value was -14.8%. In the case of `Cc1cccc(OCC(=O)Nc2ccc(NC(=O)c3ccco3)c(C)c2)c1`, the “FP activity change, negative = inhibition” value is reported as -22.6%. `Cc1ccc(S(=O)(=O)N(Cc2ccccc2)c2ccccn2)cc1[N+](=O)[O-]` was tested, and the “FP activity change, negative = inhibition” value was -17.7%. For `COc1ccc(Br)cc1C1C2C=CCC(C)C2C(=O)N1Cc1ccccc1` (stereo not given), the “FP activity change, negative = inhibition” value was -15.8%. In the case of `CCn1c(=N)c(C(=O)NCCCOC)cc2c(=O)n3cccc(C)c3nc21`, the “FP activity change, negative = inhibition” value is reported as -13.2%. `Cc1ccc(S(=O)(=O)NNC(=O)/C=C/c2cccc(F)c2)cc1` was tested, and the “FP activity change, negative = inhibition” value was -0.819%. `COc1cccc(/C=C2\Sc3ccc(C(=O)NCC4CCCO4)cc3N(C)C2=O)c1` (stereo not given) was tested, and the “FP activity change, negative = inhibition” value was 36.8%. In the case of `Cc1ccccc1CN1CCC(C(=O)Nc2ccc(Oc3cccnc3)cc2)CC1`, the “FP activity change, negative = inhibition” value is reported as -9.01%. In the case of `CCN1CC=C2C(C#N)=C(N)C(C#N)(C#N)[C@H](c3ccoc3)[C@H]2C1`, the Potency is reported as 17.8 µM (active). For `Cc1ccc(CNC(=O)C2CCCN2S(=O)(=O)c2ccc3c(c2)C(C)(C)C(=O)N3C)cc1` (stereo not given), the “FP activity change, negative = inhibition” value was 2.45%. `CCc1ccc(C(CNc2nc(C(F)(F)F)nc3ccccc23)N(C)C)cc1` (stereo not given) was tested, and the “FP activity change, negative = inhibition” value was -1.15%. For `CC(=O)N(Cc1cc(=O)[nH]c2ccccc12)c1ccc(C)cc1C`, the “FP activity change, negative = inhibition” value was 1.95%. For `COC(=O)c1cc(S(=O)(=O)NCC2CCN(Cc3ccc(Cl)cc3)CC2)cn1C`, the “FP activity change, negative = inhibition” value was -0.368%. `COCCNC(=S)N(CCc1c(C)[nH]c2ccc(C)cc12)Cc1cccnc1` was tested, and the “FP activity change, negative = inhibition” value was 7.33%. `CCOC(=O)c1ccc(NC(=O)c2ccc(NC(=O)C3CCCO3)cc2)cc1` (stereo not given) was tested, and the “FP activity change, negative = inhibition” value was 28.3%. `COc1ccc(Cn2c(=S)[nH]c3cc(C(=O)NCCCN4CCOCC4)ccc3c2=O)cc1` was tested, and the “FP activity change, negative = inhibition” value was 14.5%. In the case of `O=C(NCCc1ccccc1Cl)C1CCC(=O)N(CCCc2ccccc2)C1` (stereo not given), the “FP activity change, negative = inhibition” value is reported as -5.76%. For `NS(=O)(=O)c1ccc(CNC(=O)c2cccc(Oc3ccccc3)c2)cc1`, the “FP activity change, negative = inhibition” value was -21.7%. In the case of `C=CCn1c(C23CC4CC(CC(C4)C2)C3)n[nH]c1=S`, the “FP activity change, negative = inhibition” value is reported as -20.5%.
